Experimental data: PubChem BioAssay

biological target: Follistatin (Homo sapiens) (UniProt P19883); assay: FST protein binding to printed compounds – biochemical, small-molecule microarray, 635/667 nm fluorescence, primary screen (AID 1132); details: 635 nm fluorescence, higher = more signal
Sequence (P19883 whole entry, looked up): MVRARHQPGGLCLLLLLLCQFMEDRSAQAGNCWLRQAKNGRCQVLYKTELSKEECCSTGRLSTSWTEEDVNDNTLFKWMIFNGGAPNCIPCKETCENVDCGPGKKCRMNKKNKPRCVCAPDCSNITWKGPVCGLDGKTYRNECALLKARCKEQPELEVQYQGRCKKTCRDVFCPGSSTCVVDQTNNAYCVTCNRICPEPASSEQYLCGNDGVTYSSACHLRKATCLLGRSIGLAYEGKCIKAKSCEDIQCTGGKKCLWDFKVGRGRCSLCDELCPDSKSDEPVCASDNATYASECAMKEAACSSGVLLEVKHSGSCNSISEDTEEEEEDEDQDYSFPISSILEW

SMILES | composite z-score
C=CCN1C(=O)[C@@]2(CC=C)N=C(c3ccc(OCCCO)cc3)O[C@H]2c2ccccc21 | 1.49
CCCC[C@@H]1C[C@H]1[C@@H](NC(=O)c1ccco1)c1ccc(-c2ccccc2)cc1 | 0.038
C=C(C)[C@@H]1CC=C(C(O)C2C=CC3C(=O)N(C)C(=O)C3N2Nc2ccccc2)CC1 (some centres undefined) | 1.38
O=C1C2C=CC(C(O)Cc3ccccc3)N(n3cnnc3)C2C(=O)N1Cc1ccccc1 (centres undefined) | -0.185
C=C(COC)/C(=C/C[C@@H](OC(C)=O)c1ccc(OCCO)cc1)c1cnc2ccccc2c1 | 1.41
COCCOC(=O)N1C(=O)[C@@]2(c3cc(C#CCNC(N)=O)ccc31)[C@H](C(=O)N1CCN(c3ncccn3)CC1)[C@H]1C(=O)O[C@H](c3ccccc3)[C@H](c3ccccc3)N1[C@@H]2c1ccc(OCCO)cc1 | 1.12
C=CCOC(=O)[C@@H]1[C@H]2C(=O)O[C@H](c3ccccc3)[C@H](c3ccccc3)N2[C@H](c2ccc(OCCOC(=O)[C@@H]3C[C@@H]4C(=O)NCC(=O)N4[C@@H]3c3ccc(O)cc3)cc2)[C@@]12C(=O)Nc1ccc(I)cc12 | 1.36
CC#CC(=O)Oc1ccccc1C=CC(=O)OCC | 0.036
CCCC[C@@H]1C[C@H]1[C@@H](NC(=O)c1ccco1)c1ccccc1C(F)(F)F | 0.674

biological target: Fibroblast growth factor 2 (Homo sapiens) (UniProt P09038); assay: basic fibroblast growth factor binding to printed compounds – biochemical, small-molecule microarray, 635/667 nm fluorescence, primary screen (AID 1133); details: FGF2, fluorescence 635/667, higher = more signal
Sequence (P09038 whole entry, looked up): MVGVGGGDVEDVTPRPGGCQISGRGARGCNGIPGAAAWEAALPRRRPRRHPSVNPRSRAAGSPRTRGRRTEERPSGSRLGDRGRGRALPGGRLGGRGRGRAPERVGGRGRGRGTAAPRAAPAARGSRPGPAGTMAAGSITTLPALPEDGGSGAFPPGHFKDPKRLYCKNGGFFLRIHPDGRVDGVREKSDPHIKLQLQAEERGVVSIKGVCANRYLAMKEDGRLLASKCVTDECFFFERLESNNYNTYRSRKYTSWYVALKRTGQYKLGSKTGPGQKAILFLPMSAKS

SMILES | composite z-score
COCCOC(=O)N1C(=O)[C@@]2(c3ccccc31)[C@H](c1ccc(O)cc1)N1[C@H](c3ccccc3)[C@H](c3ccccc3)OC(=O)[C@H]1[C@@H]2C(=O)Nc1nc2ccccc2s1 | 0.408
C=CCOC(=O)[C@H]1[C@@H]2C(=O)O[C@@H](c3ccccc3)[C@@H](c3ccccc3)N2[C@@H](c2ccc(OCCOC(=O)[C@H]3C[C@H]4C(=O)N[C@@H](CCCCN(C)C)C(=O)N4[C@H]3c3ccc(O)cc3)cc2)[C@]12C(=O)Nc1ccc(I)cc12 | 1.64
NC(=O)[C@@H]1[C@H]2C(=O)O[C@H](c3ccccc3)[C@H](c3ccccc3)N2[C@H](c2ccc(O)cc2)[C@@]12C(=O)Nc1ccccc12 | -1.17
CC(C)C[C@@H]1NC(=O)[C@H](C(C)C)NC(=O)[C@@]23C(=O)N[C@@H](Cc4ccccc4)C2[C@H](C)[C@@]2(C)O[C@H]2C3/C=C/CC/C=C/CNC1=O (some centres undefined) | 1.53
COC(=O)C(CC#Cc1ccc2c(c1)[C@]1(C(=O)N2)[C@H](c2ccc(OCCO)cc2)N2[C@H](c3ccccc3)[C@H](c3ccccc3)OC(=O)[C@H]2[C@@H]1C(=O)Nc1nc2ccccc2s1)C(=O)OC | 0.408
O=C1NC(=O)C2C1C=CC(C(O)c1cc(C(F)(F)F)cc(C(F)(F)F)c1)N2Nc1ccccn1 (centres undefined) | 0.047
Cc1ccc(S[C@]2(C(=O)NCCCN(C)C)CC(=O)N(Cc3cc(C(F)(F)F)cc(C(F)(F)F)c3)[C@@H]2c2ccc(CO)cc2I)cc1 | -0.862
C=C(C(=O)CC[C@@H](OC(=O)c1cccnc1)c1ccccc1OCCO)C(C)C | 0.647
COc1cc(NN2C(C(O)c3ccco3)C=CC3C(=O)N(c4ccccc4)C(=O)C32)cc(OC)c1OC (centres undefined) | -0.132
COC(=O)[C@@]1(Cc2ccc(OC)cc2)[C@H]2c3cc(C(=O)N(C)C)n(CCc4ccccn4)c3C[C@H]2CN1C(=O)c1ccccc1 | -0.162
O=C(NC1CC1)[C@@H]1c2ccccc2C(=O)N(Cc2ccccc2Cl)[C@H]1c1ccc(CO)cc1 | 1.32
COC(=O)[C@@]1(Cc2ccc(F)cc2)[C@H]2c3cc(C(=O)N(C)C)n(Cc4ccccc4)c3C[C@H]2CN1C(=O)c1ccccc1 | -0.525
O=C1C2C=CC(C(O)CCc3ccccc3)N(Nc3ccccc3F)C2C(=O)N1c1ccccc1 (centres undefined) | -0.449
C=C[C@H](CO[Si](CC)(CC)CC)N(Cc1ccc(OC(C)=O)c(OC)c1)S(=O)(=O)c1ccc(Br)cc1 | 0.913
O=C1O[C@@H](c2ccccc2)[C@@H](c2ccccc2)N2[C@@H](c3ccccc3OCCO)[C@]3(C(=O)Nc4ccc(C#CC5=CCCCC5)cc43)[C@@H](C(=O)N3CCCCCCC3)[C@H]12 | 0.095
CCOC(=O)[C@H]1C/C=C/C[C@H](C(=O)OCC)C(=O)O[C@H]2[C@@H](OC)O[C@H](CO)[C@@H](OC(=O)c3c(OC)cccc3OC)[C@@H]2OC1=O | 0.418
CCC(CC)C(O)C1C=CC2C(=O)NC(=O)C2N1Nc1ccc(Cl)cc1Cl (centres undefined) | -0.0832
CCOC(=O)C[C@H]1[C@H](OC(=O)c2ccc(C(=O)c3ccccc3)cc2)[C@@H](NC(=O)c2ccc3ccccc3c2)c2cc(OCCCO)ccc2N1C(=O)Cc1ccc(OC)cc1 | 0.115

SMILES | composite z-score
COC(=O)[C@@]1(CCC(=O)OC(C)(C)C)N=C(c2ccc(OCCCO)cc2)O[C@H]1c1ccccc1N=[N+]=[N-] | 0.0436
COC(=O)[C@@]1(Cc2ccc(OC)cc2)[C@H]2c3cc(C(=O)N(C)C)n(Cc4ccccn4)c3C[C@H]2CN1C(=O)c1ccccc1 | -0.567
CCCC[C@@H]1C[C@H]1[C@@H](NC(=O)c1ccccc1)c1ccc(C(=O)OC)cc1 | -1.67
CCCCCCc1nc(-c2ccc(OC)nc2)cc2c1[Si](C(C)C)(C(C)C)O[C@H]2c1ccccc1 | 0.896
COC(=O)C(CC#Cc1ccc2c(c1)[C@]1(C(=O)N2)[C@H](C(=O)Nc2nc3ccccc3s2)[C@H]2C(=O)O[C@H](c3ccccc3)[C@H](c3ccccc3)N2[C@@H]1c1ccccc1OCCO)C(=O)OC | 0.452
CN(C)C(=O)[C@@]1(CCS(=O)(=O)c2ccccc2)COC(c2ccc(OCCCO)cc2)=N1 | -0.0861
COc1ccc(C#Cc2ccc3c(c2)[C@]2(C(=O)N3)[C@H](C(=O)Nc3nc4ccccc4s3)[C@H]3C(=O)O[C@H](c4ccccc4)[C@H](c4ccccc4)N3[C@@H]2c2ccc(O)cc2)cc1 | 0.882
C=C(CC1([C@@H](NP(=O)(c2ccccc2)c2ccccc2)[C@H]2C[C@@H]2CCCC)CC1)c1ccccc1 | 0.0962
C=CCN1C(=O)[C@@]2(CC=C)N=C(c3ccc(OCCCO)cc3)O[C@H]2c2ccccc21 | 1.76
CCCC[C@@H]1C[C@H]1[C@@H](NC(=O)c1ccco1)c1ccc(-c2ccccc2)cc1 | -0.199
C=C(C)[C@@H]1CC=C(C(O)C2C=CC3C(=O)N(C)C(=O)C3N2Nc2ccccc2)CC1 (some centres undefined) | 1.12
O=C1C2C=CC(C(O)Cc3ccccc3)N(n3cnnc3)C2C(=O)N1Cc1ccccc1 (centres undefined) | -0.279
C=C(COC)/C(=C/C[C@@H](OC(C)=O)c1ccc(OCCO)cc1)c1cnc2ccccc2c1 | 1.55
COCCOC(=O)N1C(=O)[C@@]2(c3cc(C#CCNC(N)=O)ccc31)[C@H](C(=O)N1CCN(c3ncccn3)CC1)[C@H]1C(=O)O[C@H](c3ccccc3)[C@H](c3ccccc3)N1[C@@H]2c1ccc(OCCO)cc1 | 0.674
C=CCOC(=O)[C@@H]1[C@H]2C(=O)O[C@H](c3ccccc3)[C@H](c3ccccc3)N2[C@H](c2ccc(OCCOC(=O)[C@@H]3C[C@@H]4C(=O)NCC(=O)N4[C@@H]3c3ccc(O)cc3)cc2)[C@@]12C(=O)Nc1ccc(I)cc12 | 1.27
CC#CC(=O)Oc1ccccc1C=CC(=O)OCC | 0.524
CCCC[C@@H]1C[C@H]1[C@@H](NC(=O)c1ccco1)c1ccccc1C(F)(F)F | -0.527
